# NPSR antagonist: neuropeptide S receptor (human) antagonism, cAMP | Q6W5P4 | CHO-NPSR cells, cAMP TR-FRET, antagonist mode | Potency, µM (doses to about 38.3 µM), without a hit: at the highest dose activity change, negative = inhibition, hits mostly inhibitors | 220,000 compounds, 1% hits; note: potency is the fitted concentration of half-maximal effect; nearly all actives have a fitted effect of over 50% in size
# Target sequence (Q6W5P4 whole entry, looked up): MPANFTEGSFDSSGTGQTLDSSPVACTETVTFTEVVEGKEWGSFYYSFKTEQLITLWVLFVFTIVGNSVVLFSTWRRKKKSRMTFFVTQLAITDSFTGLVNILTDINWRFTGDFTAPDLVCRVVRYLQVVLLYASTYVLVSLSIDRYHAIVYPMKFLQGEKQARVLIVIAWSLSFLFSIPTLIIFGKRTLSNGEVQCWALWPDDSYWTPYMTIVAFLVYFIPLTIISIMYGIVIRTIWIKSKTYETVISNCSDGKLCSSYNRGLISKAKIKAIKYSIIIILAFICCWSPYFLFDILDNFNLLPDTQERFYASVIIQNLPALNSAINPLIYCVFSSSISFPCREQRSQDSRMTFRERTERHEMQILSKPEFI
# KDM4E inh: inhibitors of human JMJD2E histone demethylase | JMJD2E catalytic domain, FDH-coupled NADH fluorescence (FDH is formaldehyde dehydrogenase) | Potency, µM (titrated, usually from 57.1 µM), without a hit: top-dose activity change, negative = inhibition, usual class: inhibitors | B2RXH2 | 230,000 compounds, 1.6% hits; active = well fitted inhibition curve with a large enough effect, not every such curve was filed as active; inconclusive = small, poorly fitted or top-dose-only effect, or another doubt; inactive = no such curve, though single readings can be large or run the other way;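 note: potency is the fitted concentration of half-maximal effect; 0% = wells with enzyme and -100% = buffer wells without enzyme; nearly all actives have a fitted effect of over 50% in size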
# RGS12 GoLoco inh: inhibitors of human Gai1-RGS12 GoLoco interaction (red fluorophore) | P63096 | Gai1:RGS12 GoLoco peptide FP, rhodamine, 10 min | Potency, µM (highest dose often 61.6 µM), for the others: top-dose activity, negative = inhibition, usual class: inhibitors | 230,000 compounds, 0.44% hits | AID 880; active = well fitted inhibition curve with a large enough effect, not every such curve was filed as active; inactive = no such curve, though single readings can be large or run the other way; note: potency is the fitted concentration of half-maximal effect; nearly all actives have a fitted effect of over 30% in size
# Target sequence (P63096 whole entry, looked up): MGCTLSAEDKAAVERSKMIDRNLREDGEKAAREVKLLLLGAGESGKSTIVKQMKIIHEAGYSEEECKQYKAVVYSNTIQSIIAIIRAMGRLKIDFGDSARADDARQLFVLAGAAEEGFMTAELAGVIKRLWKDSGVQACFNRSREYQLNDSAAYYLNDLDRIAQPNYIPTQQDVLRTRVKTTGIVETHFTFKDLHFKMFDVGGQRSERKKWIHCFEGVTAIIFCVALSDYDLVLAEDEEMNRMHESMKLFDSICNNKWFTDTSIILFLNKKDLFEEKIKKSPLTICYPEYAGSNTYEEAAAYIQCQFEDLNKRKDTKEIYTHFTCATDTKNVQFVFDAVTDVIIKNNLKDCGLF
# ALDH1A1 inh: blocks purified human ALDH1A1 activity. Purified ALDH1A1, NADH fluorescence, propionaldehyde substrate. Potency, µM (top dose mostly 75.3 µM), inactives show at the top dose activity, negative = inhibition, usual class: inhibitors. 220,000 compounds, 7.3% hits; active = well fitted inhibition curve with a large enough effect, not every such curve was filed as active; inconclusive = small, poorly fitted or top-dose-only effect, or another doubt; inactive = no such curve, though single readings can be large or run the other way;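 note: potency is the fitted concentration of half-maximal effect; plate controls were no enzyme wells and a reference inhibitor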
# Sfp inh: inhibitors of Bacillus subtilis Sfp phosphopantetheinyl transferase. Q9F4F7. Biochemical Sfp PPTase activity, qHTS. Potency, µM, inactives show largest response in the series, negative = inhibition, usual class: inhibitors. 310,000 compounds, 3.5% hits;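 note: the enzyme is Sfp with the accession as filed and its product quenches rhodamine fluorescence; potency is the fitted concentration of half-maximal effect; 0% = enzyme reaction without inhibitor and -100% = no enzyme wells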
#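 Step 1, compound plus 15 nM Sfp-PPTase, 15 min, room temperature. Step 2, add rhodamine-CoA (5 uM) and BHQ-2-YbbR (12.5 uM). Step 3, read 525/598 nm fluorescence at 0 and 30 min.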
# Coupling enz: inhibits coupling enzyme system, counter-screen for aldolase hits; coupling enzyme system counterscreen, AmpLite Red fluorescence; activity change, negative = inhibition, % at 58.2 µM, hits read low; 290,000 compounds, 0.67% hits; in the data active = activity change below about -30%
#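 Counterscreen lacking aldolase: glyceraldehyde-3-phosphate coupling-enzyme reagent preincubated 10 min at RT with compound (at 57.5 uM final), then substrate/coupling system with AmpLite Red added; fluorescence read at 525/598 nm after 20 min RT.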
# * = called active by the depositor; i = inactive; ? = inconclusive; / = no result given; ! = a repeat was not active; [ ] = remark or other dose. Shown are actives, neighbours in structure and some others; about 8.5% of the full set was active somewhere. Unless noted, calls come from the whole dose curve; as a rule, active = well fitted curve in the direction sought with a large enough effect; inconclusive = small, poorly fitted or top-dose-only effect, or another doubt; inactive = no such curve, though single readings can be large; an effect the other way counts as inactive or inconclusive. Unless noted, % is set by controls: 0 for no effect and ±100 for the full control effect.
SMILES,NPSR antagonist,KDM4E inh,RGS12 GoLoco inh,ALDH1A1 inh,Sfp inh,Coupling enz
C=Cc1ccc(N=Cc2c(O)ccc3ccccc23)cc1,/,/,/,/,-15.5%,-30.3*
N#CC1=C2Sc3ccccc3N2CCCC1=O,4.5%[46.1 µM],11.4%,15.1%,?,15.1%,12.3
Cc1ccc(-c2nn(-c3ccccc3)cc2C(=O)NCCCN2CCOCC2)cc1,/,/,/,/,5.3%,/
COc1cccc(CNC(=O)C2CCN(S(=O)(=O)N3CCCCC3)CC2)c1,-10.3%[46.1 µM],0.3%,11.5%,10µM*,-2.1%,1.3
CCN(CC(=O)NC(=O)NCc1ccccc1)Cc1ccccc1,/,/,/,/,4.3%,/
O=S(=O)(c1ccc2oc(=S)[nH]c2c1)N1CCCCC1,6.1%,1.8%,-14.0%,20µM*,8.9%,18.9
O=C(NNC(=S)Nc1ccc(Cl)c(Cl)c1)c1ccccn1,-2.8%,-3.0%,-13.0%,3.16µM*,7.1%,-2.6
O=C(COc1ccccc1)Nc1cccc2nsnc12,-13.7%[46.1 µM],?,18.4%,?,-8.8%,0.1
COc1cc(/C=N/NC(=O)Cn2ccc(C(F)(F)F)n2)cc(OC)c1OC,18.3%,-26.7%,2.4%,-10.7%,18.1%,0.1
Cc1ccc(/C=C2\SC(N3CCCCC3)=NC2=O)cc1,/,/,/,/,-1.3%,-0.3
COc1ccccc1NC(=O)c1ccc(-c2ccc(Br)cc2)o1,-22.8%[46.1 µM],i,-1.2%,?,?,4.9
CN1CCc2c(OCC(=O)N3CCCc4ccccc43)cccc2C1=O,-0.9%,3.0%,2.2%,?,12.0%,2.6
CCCn1ncc(CN2CCCC(C(=O)c3cccc(OC(C)C)c3)C2)c1C (stereo not given),-10.1%,?,-13.3%,/,-8.2%,0.5
COC(=O)[C@@H](N)Cc1ccc(O)c(O)c1,4.4%[46.1 µM],12.6µM*,-11.1%,7.0%,56.2µM*,/
CN(C)S(=O)(=O)c1ccc(C(=O)OCC(=O)NCc2ccco2)cc1,5.8%,-4.9%,26.2%,15µM*,-4.1%,0.8
CC(C)CCN1C(=O)c2ccc(C(=O)NCC3CCCO3)cc2C1=O (stereo not given),-12.2%[46.1 µM],4.8%,0.0%,4.47µM*,5.9%,3.8
CCOC(=O)c1cc(CC)sc1/N=C/C1C(=O)CCCC1=O,4.2%,?,13.8%,5.6%,-13.2%,1.7
O=C(CCN1CCN(c2ccccc2)CC1)N/N=C/c1ccccc1O,3.2%,28.2µM*,7.2%,1.1%,12.0%,0.1
CCN1CCN(Cc2ccc(NC(=O)c3ccc(C)c(/C=C/c4cnc(Nc5cc(N6CCNCC6)nc(C)n5)cn4)c3)cc2C(F)(F)F)CC1,/,/,/,/,56.2µM*,-3.6
C=C1C(=O)[C@@]23[C@H](O)C[C@@H]4C(C)(C)CC[C@H](O)[C@]4(C)[C@@H]2C[C@H](O)[C@@H]1[C@H]3O,-3.0%,-1.6%,4.8%,-1.8%,44.7µM*,7.1
Cc1cc2oc3c(c(=O)c2cc1C)C(c1ccc(F)cc1)N(CCCN1CCOCC1)C3=O (stereo not given),3.7%[46.1 µM],-3.3%,4.5%,7.08µM*,-7.9%,-0.5
COc1ccc(N=N/C(=C\O)C(=O)c2ccco2)cc1,-57.8%,-0.8%,7.9%,7.94µM*,-10.3%,5.0
O=C(C[n+]1cc(-c2ccc(F)cc2)n2c1CCC2)Nc1nc(-c2ccc(F)cc2)cs1,9.6%,-1.3%,6.1%,14.0%,-13.8%,1.2
O=C(/C=C/c1cccc([N+](=O)[O-])c1)NC(=S)Nc1ccc(CN2CCOCC2)cc1,9.0%,-1.8%,2.1%,3.16µM*,-0.3%,1.3
O=C1CCC(=O)N1c1ccccc1-c1ccccc1,-12.2%[46.1 µM],1.0%,-0.6%,5.4%,8.2%,-0.5
SMILES,NPSR antagonist,KDM4E inh,RGS12 GoLoco inh,ALDH1A1 inh,Sfp inh,Coupling enz
Cc1cccc(OCC(=O)NCC(=O)N/N=C/c2ccc(O)cc2O)c1,4.4%,3.16µM*,-13.6%,/,16.0%,1.1
O=C(NCCSCc1c(F)cccc1Cl)c1ccco1,-19.2%[7.67 µM],1.9%,3.3%,15.8µM*,-21.9%,-6.1
Cc1cccc(NC(=O)CN2C(=O)N/C(=C\c3ccc(-c4cccc(C(=O)O)c4)o3)C2=O)c1,-9.0%,?,1.1%,/,39.8µM*,-5.2
CCOC(=O)CC(=O)CSc1[nH]c(=O)cc(C)c1C#N,-10.9%[46.1 µM],-15.6%,4.1%,-1.2%,50.1µM*,5.7
O=C(CSc1nnc(SCc2ccccc2)s1)NNC(=S)Nc1ccccc1,-2.2%,-1.2%,9.7%,3.16µM*,-17.2%,3.0
COc1cccc(-c2csc(N3CCN(C(=S)Nc4ccccc4C)CC3)n2)c1,9.1%,-5.3%,6.7%,?,11.1%,-0.2
COc1cccc(/C=N/NC(=O)CNC(=O)CCc2ccccc2)c1O,47.8%,3.98µM*,17.4%,/,-1.8%,6.5
COc1cccc(/C=N/NC(=O)CNC(=O)COc2cccc(C)c2)c1O,52.2%,2.82µM*,0.2%,/,-2.6%,7.0
CCOC(=O)Cn1nc(C)c(NC(=O)COc2ccc(C)c(C)c2)c1C,13.4%,13.1%,-3.6%,/,13.8%,-1.9
COc1ccc(N2CCN(CC(=O)c3ccc(Cl)cc3)CC2)cc1,/,/,/,/,-21.9%,-2.3
CCOc1ccc(C2C(C#N)=C(N)SC(N)=C2C#N)c(OCC)c1,25.7%[46.1 µM],?,20.4%,17.8µM*,15.8µM*,-37.0*
COc1ccc(C2=C(Nc3ccc(C)cc3)c3ccccc3C2=O)cc1,-2.0%,0.2%,14.1%,7.4%,4.6%,-4.0
CS(=O)(=O)N(CC(=O)NCc1ccco1)Cc1ccc(Cl)cc1,-13.3%[46.1 µM],-1.7%,-6.5%,?,28.2µM*,1.3
O=C(CCl)Nc1ccc(Oc2cnc3ccccc3n2)cc1,-7.6%[46.1 µM],2.2%,3.1%,0.112µM*,13.4%,-1.4
CN(C)c1ccc(/C=N/NC(=O)c2ccccn2)cc1,?,-15.3%,8.0%,/,-18.9%,1.4
CC1CCc2c(sc3nc(CN4CCOCC4)nc(NS(=O)(=O)c4cccc([N+](=O)[O-])c4)c23)C1 (stereo not given),-12.2%[46.1 µM],-4.7%,26.7%,4.47µM*,?,3.8
Cc1ccccc1C(=O)Nc1ccnn1C1CCN(C(=O)C2CCOC2)CC1 (stereo not given),/,/,/,/,1.8%,-3.6
CCCN(CCC)S(=O)(=O)c1ccc(C)cc1,/,/,/,/,8.6%,1.2
Cc1ccc([N+](=O)[O-])cc1N/C=C/C(=O)c1ccco1,-3.6%[46.1 µM],5.8%,36.6%,22.4µM*,-18.1%,-5.2
O=C1C[C@@H](c2ccc(O)c(O)c2)Oc2cc(O[C@H]3O[C@@H](CO)[C@H](O)[C@@H](O)[C@@H]3O)cc(O)c21,/,/,/,/,-26.4%,-2.9
Cc1ccc(NC(=O)OCc2cc(-c3ccccc3)on2)cc1,-1.6%,5.4%,3.2%,1.8%,-22.3%,0.8
O=c1oc2cc(O)ccc2c2ccccc12,5.01µM*,-2.4%,1.0%,-1.3%,7.4%,-3.8
CCn1c(SCC(=O)N/N=C(\C)c2ccncc2)nnc1-c1ccc(C)cc1,-10.3%,-17.4%,5.6%,20µM*,12.8%,2.4

# Screening data: PubChem BioAssay, National Center for Advancing Translational Sciences (NCATS)
